Results published in PubChem BioAssay (NCI).
This is part of a sample that, as a whole, favours compounds with a hit. Of some 83,000 tested, about 20% had one in any assay.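 Single-concentration screen, 48 h exposure, 96-well plates. Endpoint: percent growth. Below 10 = active.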 Values without a mark were called inactive. Active and inactive are the calls of the source.

Columns and labels:
Test in all cases: NCI-60 one-dose screen, 48 h (100 = growth as untreated, 0 = no growth, -100 = all killed)
Details in all cases: 10 µM unless noted
[1] = tested on: HCT-15 colon
[2] = tested on: HT29 colon
[3] = tested on: SNB-75 CNS
[4] = tested on: SNB-19 CNS
[5] = tested on: U251 CNS
[6] = tested on: PC-3 prostate
[7] = tested on: SK-MEL-5 melanoma
[8] = tested on: UACC-62 melanoma
[9] = tested on: LOX IMVI melanoma
[10] = tested on: SK-MEL-28 melanoma
[11] = tested on: SK-MEL-2 melanoma
[12] = tested on: EKVX NSCLC
[13] = tested on: SN12C renal
[14] = tested on: UO-31 renal
[15] = tested on: TK-10 renal
[16] = tested on: ACHN renal
[17] = tested on: CAKI-1 renal
[18] = tested on: CCRF-CEM leukemia
[19] = tested on: MOLT-4 leukemia
[20] = tested on: A498 renal

Row | SMILES | growth [1] | growth [2] | growth [3] | growth [4] | growth [5] | growth [6] | growth [7] | growth [8] | growth [9] | growth [10] | growth [11] | growth [12] | growth [13] | growth [14] | growth [15] | growth [16] | growth [17] | growth [18] | growth [19] | growth [20]
1 | Cc1cc2c(C(=O)NCC#N)cccc2n1-c1nc2c(c(NCc3ccccc3)n1)CCCC2 | -52.8% (active) | -3.71% (active) | -11.4% (active) | -49.1% (active) | -71% (active) | -18.8% (active) | -93.4% (active) | -78.2% (active) | -85% (active) | -28.2% (active) | -44.7% (active) | -18.8% (active) | -67.9% (active) | -84.3% (active) | -17.7% (active) | -4.35% (active) | -2.84% (active) | 7.4% (active) | -15.6% (active) | –
2 | CCN(CC)c1ccc(/C=N/NC(=O)CSc2nc3ccccc3c(=O)n2CCc2ccc(S(N)(=O)=O)cc2)c(O)c1 | 25.9% | 42.4% | 59.2% | 53.9% | 31.7% | 45% | 29.4% | 15.5% | 11.5% | 47.9% | 38.5% | 33.8% | 28.2% | 28.2% | 31.3% | 28.7% | – | 7.41% (active) | 7.09% (active) | –
3 | O=C(CCN1CCCC1)Nc1ccc2c(NCCc3ccccc3)c3ccccc3nc2c1 | 12% | 4.99% (active) | -70.8% (active) | -17.9% (active) | -24% (active) | -36% (active) | 11.2% | -55.1% (active) | -68% (active) | -17.4% (active) | -58.8% (active) | -4.89% (active) | -12.5% (active) | -10.8% (active) | 3.29% (active) | 11% | – | -9.81% (active) | -17.6% (active) | –
4 | COc1cc2nc(-c3ccc(Cl)cc3)cc(OCCCN3CCCC3)c2cc1OC | 20.4% | 23.8% | 8.25% (active) | 67.9% | 54.4% | 41.9% | -8.4% (active) | -66.1% (active) | -32.7% (active) | 63.7% | 71.1% | 65.8% | 37.9% | 42.3% | 101% | 35.5% | – | 44.6% | 40.4% | –
5 | COc1cc(C2C3CC4CCCC[C@H]4N3[C@@]3(C(=O)Nc4cc(Cl)ccc43)C2C(=O)c2nc3ccccc3[nH]2)cc(OC)c1OC (some centres undefined) | 43.3% | 35.6% | 78.8% | 72.5% | 56.7% | 43.7% | 64.6% | 57.5% | 58.8% | 82.4% | 80.5% | 48.6% | 63.2% | 34.8% | 68.8% | 56.9% | 30.6% | 42.2% | 14% | –
6 | CCOC(=O)c1cc(C(=O)c2ccc(Br)cc2)n2ccc(/C=C/c3cc[n+](CC(=O)c4ccc(OC)cc4)cc3)cc12 | 70.7% | 34.3% | 93.7% | 89.1% | 101% | 83.8% | 95.3% | 92.7% | 81% | 106% | 105% | 95.3% | 78% | 77.6% | 116% | 93.6% | – | -23.7% (active) | 68.3% | 92%
7 | COc1cc(-c2cc(-c3ccc(N(C)C)cc3)nc(N3CCOCC3)c2C#N)cc(OC)c1OC | 44.1% | 12.1% | 25.3% | 45% | 24.2% | 44.4% | 3.48% (active) | -39% (active) | -58.6% (active) | 65.4% | 34.5% | 51.2% | 53.4% | 54.8% | 38.4% | 46.1% | – | 30.3% | – | 75.5%
8 | Cc1c(C(=O)NCCC(=O)NO)sc2ncnc(Nc3ccc(NC(=O)Nc4cccc(C(F)(F)F)c4)cc3)c12 | 101% | 110% | 78.8% | 93.6% | 80.2% | 100% | 97.1% | 99.6% | 94.5% | 110% | 109% | 90.8% | 100% | 87.1% | 140% | 102% | 99.3% | 98.8% | 106% | –
9 | COc1ccc(C/C(C)=C(/c2ccc(OCCCN(C)C)cc2)c2ccc(OC(C)=O)cc2)cc1 | 19.3% | 4.9% (active) | 74.1% | 82.3% | 61.7% | 79.3% | 69.6% | 51.3% | 47.8% | 2.23% (active) | 101% | 80.9% | 80.8% | 62.2% | 98.9% | 85% | 81.6% | 63.1% | 55.9% | –
10 | CC/C(=C\c1ccc(OC)cc1)C(=O)c1ccc(OC)cc1 | 92.7% | 90.3% | 77.3% | 85.7% | 91.7% | 75.7% | 101% | – | 95.1% | 106% | 96% | 103% | 91.8% | 81.1% | 91.9% | 96.9% | 69.6% | 45.6% | 91.5% | 103%
11 | C=CCn1c(-c2ccc(-c3nc4ccc(C)cc4[nH]3)cc2)n[nH]c1=S | 99.2% | 105% | 104% | 102% | 101% | 101% | 89.5% | – | 98.3% | 100% | 112% | 94.5% | 96.4% | 89.7% | 133% | 99.6% | 93.6% | 87.3% | – | 94.5%
12 | O=C(Nc1ccc(NC(=O)c2cc(=O)[nH]c3ccccc23)cc1)Nc1cccc(Cl)c1 | 103% | 88.4% | 74.4% | 95.2% | 89.4% | 76.5% | 92.9% | – | 87.7% | 109% | 101% | 85.2% | 88.8% | 65.3% | 90.2% | 97.6% | 78.1% | 77.1% | 79.7% | –
13 | O=Cc1cc2ccccc2nc1Oc1ccc(C(F)(F)F)cc1 | 80.8% | 94.1% | 83.2% | 90.7% | 81.6% | 67.8% | 94.5% | – | 74.3% | 107% | 101% | 82.4% | 70.5% | 35.1% | 98% | 87.7% | 63.4% | 6.98% (active) | 60.5% | –
14 | CC(=O)Nc1cccc(-c2ccc3c(c2)NC(=O)/C3=C\c2ccc[nH]2)c1 | 27.2% | 25.6% | 53.3% | 69.1% | 45.6% | 63.8% | 61.1% | 48.5% | 35.9% | 68.3% | 54.7% | 35% | 56.6% | 25.9% | 43.2% | 33.8% | – | 27% | 29.4% | –
15 | COc1cc2oc(-c3cccc(C(=O)Nc4ccc(Cl)cc4)c3)cc(=O)c2c(O)c1OC | 70.2% | 66.2% | 24.4% | 28.4% | 23% | 55.1% | 58.7% | 42.7% | 69.8% | 67.8% | 83.1% | 77.2% | 41.5% | 47% | 75.5% | 33.4% | – | 75.6% | 74.1% | –
16 | C#CCNC(=O)c1cccc2c1cc(C)n2-c1nc2c(c(NCc3ccccc3)n1)CCCC2 | -60.1% (active) | 0.876% (active) | 5.33% (active) | -24.9% (active) | -71.6% (active) | -18.2% (active) | -94.3% (active) | -60.6% (active) | -86.6% (active) | -6.03% (active) | -38% (active) | -30.4% (active) | -41.3% (active) | -63.8% (active) | -15% (active) | 3.27% (active) | – | 5.3% (active) | -8.18% (active) | –
